# “And” between values parts separate entries of the source, which are not always exact repeats. Equal entries are not always repeated. This is part of a sample that, as a whole, favours compounds with a hit. Of some 83,000 tested, about 20% had one in any assay.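 Note: values are percent growth. 100 is the growth of untreated cells, values between 100 and 0 indicate rising inhibition; between -100 and 0 indicates cell death.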 A number with no mark means an inactive call. The source made the active and inactive calls. The calls were made as follows: active = growth percent below 10; inactive = the rest.
# Test system: MDA-MB-468 breast
# Experiment: NCI-60 one-dose screen, 48 h (100 = growth as untreated, 0 = no growth, -100 = all killed)
# Conditions: 10 µM unless noted
row,SMILES,growth
1,O=C1/C(=C\c2ccc(Br)o2)SC(=S)N1CCc1ccc(O)cc1,28.2%
2,COc1ccc(-c2nc3ccc(-c4nc5ccc(N6CCN(c7ccc(F)cc7)CC6)cc5[nH]4)cc3[nH]2)cc1OC,67.4%
3,COc1ccc(-c2nc3c(c(-c4ccc(Cl)cc4)nn3-c3ccccc3)c(-c3ccc(O)cc3)c2C#N)cc1,54.8%
4,COC(=O)C1=C(C(=O)ON)C2C=CC1(C(Cc1ccccc1)Nc1ccccc1)O2 (configuration not stated),-45% (active)
5,COc1cccc(-c2nc3cc(NC(=O)c4ccc(Cl)c(C#N)c4)ccc3o2)c1,-60.3% (active)
6,C#Cc1ccc(-n2c(/C=C/c3ccc(O)cc3)nc3ncccc3c2=O)cc1,-10.6% (active)
7,O=C(O)C(c1ccccc1)N1C(=O)CSC1=S (configuration not stated),101%
8,N=C(N)c1ccc(-c2ccc(-c3ccc(Cl)cc3)o2)nc1,-88.7% (active)
9,O=C(NC1CCNCC1)c1[nH]ncc1NC(=O)c1c(Cl)cccc1Cl,-37.2% (active)
10,Cc1ccc(-c2nc3ccc(Cl)cn3c2NC2CCCCC2)o1,78.2%
11,O=C(NC(Cc1cn(Cc2ccccc2)cn1)C(=O)O)OCC1c2ccccc2-c2ccccc21 (configuration not stated),107%
12,O=C(CCc1nnc2sc(/C=C\c3ccccc3)nn12)c1nc2ccccc2[nH]1,76.7%
13,O=C(NCCNC(=O)c1ccc(F)cc1)Nc1ccc(-n2cc(-c3ccncc3)c(-c3ccc(Cl)c(O)c3)n2)cc1,-35.9% (active)
14,COc1cccc2c1O/C(=C\c1ncc([N+](=O)[O-])n1C)C2=O,19%
15,Cc1cc(C)cc(Nc2cc(C)nc3nc(C(F)(F)F)nn23)c1,25.5%
16,Cc1nnc(NC/C=C/c2ccccc2)s1,106% and 92%
17,Cn1c(=O)c2c(nc(Br)n2CCC(=O)Nc2ccc(F)cc2)n(C)c1=O,113%
18,Cc1cccc(C(=O)N(C(C)C)C(C)C)c1,105%
19,COC1CCN(Cc2ccc3c(NNC(=O)c4cnccn4)nc4cc(F)ccc4n23)C1 (configuration not stated),-32.1% (active)
20,COc1ccc(-c2cc(=O)c3c(OC)c4ccoc4cc3o2)cc1,101%
21,Nc1c(C(=O)Nc2cccc(C(F)(F)F)c2)sc2nc3c(cc12)CCCCCC3,-24.9% (active)
22,CC(C)c1ccc(C(=O)Nc2nc3ccc(O)c(CN(C)C)c3s2)cc1,77.1%
23,Cc1cc(O)c2c(c1)C[C@H]1[C@@H]3CC[C@H]4CC(=O)CC[C@]4(C)[C@H]3CC(=O)[C@]21C,71.4%
24,COC(=O)c1nc(=S)[nH]c(C(=O)OC)c1C(=O)c1ccc(Cl)c(Cl)c1,105%
25,S=c1[nH]nc2ccccn12,98.2%
26,CCc1ccc(NC(=O)N[C@@H](Cc2cc(F)cc(F)c2)C(=O)N[C@@H]2C(=O)N3CCC[C@H]3C(=O)N3CCO[C@H](C)[C@H]3C(=O)N[C@@H](CO)C(=O)N3C[C@H](C)C[C@H]3C(=O)O[C@H]2C)c(F)c1,-7.66% (active)
27,COCc1cc2c(cc1Br)OCO2,110%

# — PubChem BioAssay (NCI)
